Our source for the growth inhibition values is PubChem BioAssay (NCI).

The panel holds about 79,000 compounds, 15% with a hit somewhere; the sample as a whole holds those more often. A number with no mark means an inactive call. Calls of active or inactive are those of the source. Cut-off read from the data, not from the text of the source: active = growth inhibition above about 70%; inactive = the rest.

The test is described as follows: NCI Yeast Anticancer Drug Screen. Data for the mgt1 strain (AID 153). Conditions: S. cerevisiae mgt1 mutant growth inhibition, active compounds read high. The protocol: Growth inhibition of yeast strains with defined genetic alterations is measured as a screen for potential anti-cancer activity. Selected strains with alterations in DNA damage repair or cell cycle control were exposed to compounds and growth inhibition was measured relative to vehicle treated controls. The strain used in this assay is mgt1

With `CSc1nc(=S)[nH]c2c1c(C)nn2-c1ccccc1`, the growth inhibition is -19% (at 1.2 µM); -15% (at 3.7 µM); -3% (at 11.0 µM); 7% (at 33.0 µM); 35% (at 100.0 µM).

As to `CC(=O)OCc1ccc(O)c(C=O)c1`, the growth inhibition was -24% (at 1.2 µM); -17% (at 3.7 µM); -18% (at 11.0 µM); 6% (at 33.0 µM); 25% (at 100.0 µM).

On to `Cc1ccc2ccc(O)cc2c1`, for which the growth inhibition reads like this: (at 1.2 µM) -25%; (at 3.7 µM) -19%; (at 11.0 µM) -22%; (at 33.0 µM) -21%; (at 100.0 µM) 50%.

As to `O=C(O)C1CCCCC1c1c2ccc(=O)c(O)c-2oc2c(O)c(O)ccc12` (stereo not given), the growth inhibition was 11% (at 1.2 µM); 10% (at 3.7 µM); 15% (at 11.0 µM); 53% (at 33.0 µM); 86% (active) (at 100.0 µM).

For the compound `COC(=O)c1ccc(CCC2=CC(=O)C(Br)=CC2=O)cc1`, the growth inhibition by setting is: (at 1.2 µM) -6%; (at 3.7 µM) -1%; (at 11.0 µM) -4%; (at 33.0 µM) -7%; (at 100.0 µM) 24%.

Consider `O=[N+]([O-])c1cccc2nccc(NCCCO)c12`, for which the growth inhibition is, setting by setting: (at 1.2 µM) -24%; (at 3.7 µM) -9%; (at 11.0 µM) -12%; (at 33.0 µM) 5%; (at 100.0 µM) 26%.

Regarding `CC(Br)C(=O)c1ccc2cc(Br)c3ccccc3c2c1` (stereo not given), the growth inhibition is -1% (at 1.2 µM); -1% (at 3.7 µM); -1% (at 11.0 µM); 2% (at 33.0 µM); 5% (at 100.0 µM).

As to `CCOC(=O)C1=C(C(=O)c2ccccc2)C(c2ccccc2[N+](=O)[O-])C(C(=O)c2ccccc2)=C(C(=O)OCC)N1`, the growth inhibition was 0% (at 1.2 µM); 1% (at 3.7 µM); 0% (at 11.0 µM); 1% (at 33.0 µM); 35% (at 100.0 µM).
